What was measured:
Test in all cases: log2 ratio of Biotin-Ahx-Ub-VS probe labelling (fragment/DMSO); higher = less target engagement (more negative = stronger competition), active = hit call of the paper (q ≤ 0.05, log2 ratio ≤ -1)
Settings in all cases: compound concentration: 200 uM; treatment time: 3 h
[1] = biological target: T1, USP42 (UniProt Q9H9J4)
T1 sequence (whole entry): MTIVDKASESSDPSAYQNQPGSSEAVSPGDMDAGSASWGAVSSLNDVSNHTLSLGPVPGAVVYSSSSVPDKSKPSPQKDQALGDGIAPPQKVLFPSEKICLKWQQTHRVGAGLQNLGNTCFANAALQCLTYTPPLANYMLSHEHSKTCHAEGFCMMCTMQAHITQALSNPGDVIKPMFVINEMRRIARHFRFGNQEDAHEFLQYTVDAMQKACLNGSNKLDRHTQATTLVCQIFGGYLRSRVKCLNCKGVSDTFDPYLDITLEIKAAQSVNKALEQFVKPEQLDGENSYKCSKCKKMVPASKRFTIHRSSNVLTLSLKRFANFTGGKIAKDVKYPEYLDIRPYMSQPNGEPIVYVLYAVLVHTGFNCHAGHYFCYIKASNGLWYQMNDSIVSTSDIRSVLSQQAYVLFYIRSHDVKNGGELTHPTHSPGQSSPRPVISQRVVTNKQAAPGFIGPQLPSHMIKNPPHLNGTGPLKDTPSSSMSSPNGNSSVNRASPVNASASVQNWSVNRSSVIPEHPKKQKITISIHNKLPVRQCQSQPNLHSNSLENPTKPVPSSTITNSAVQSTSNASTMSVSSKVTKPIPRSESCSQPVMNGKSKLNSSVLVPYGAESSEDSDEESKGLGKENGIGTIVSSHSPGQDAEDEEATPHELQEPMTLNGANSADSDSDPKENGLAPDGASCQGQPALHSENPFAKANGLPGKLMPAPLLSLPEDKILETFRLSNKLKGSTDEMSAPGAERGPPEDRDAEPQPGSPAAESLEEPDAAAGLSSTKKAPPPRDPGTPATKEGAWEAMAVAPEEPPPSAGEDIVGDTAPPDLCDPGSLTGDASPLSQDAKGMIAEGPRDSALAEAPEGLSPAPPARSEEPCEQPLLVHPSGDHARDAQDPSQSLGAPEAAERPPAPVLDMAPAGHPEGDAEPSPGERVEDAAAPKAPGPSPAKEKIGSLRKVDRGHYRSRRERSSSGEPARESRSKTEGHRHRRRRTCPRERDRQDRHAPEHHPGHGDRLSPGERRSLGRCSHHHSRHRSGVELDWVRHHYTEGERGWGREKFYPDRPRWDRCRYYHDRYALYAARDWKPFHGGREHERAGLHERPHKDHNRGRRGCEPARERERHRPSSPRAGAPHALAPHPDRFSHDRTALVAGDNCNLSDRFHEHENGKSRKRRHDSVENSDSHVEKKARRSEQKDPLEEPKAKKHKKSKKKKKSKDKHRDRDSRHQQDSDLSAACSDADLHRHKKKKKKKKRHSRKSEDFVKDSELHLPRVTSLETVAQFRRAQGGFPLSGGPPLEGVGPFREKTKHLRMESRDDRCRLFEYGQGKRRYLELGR
Procedure, shortened: (§1)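 Using Biotin-Ahx-Ub-VS at 0.5 µM final for 1 h, DUBs were labelled in HEK293T lysate (495 µg per sample) that had first been treated in triplicate with fragment at 200 µM or vehicle for 3 h. NeutrAvidin enrichment, LysC and trypsin digestion and diaPASEF LC-MS/MS followed. Spectronaut label-free quantities were global-median-normalised. Values are average log2 fragment/vehicle ratios by unpaired t-test, using proteins with ≥2 unique peptides.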

[2] = biological target: USP46 (UniProt P62068)
Procedure, shortened: as §1

[3] = biological target: T2, USP47 (UniProt Q96K76)
T2 sequence (whole entry): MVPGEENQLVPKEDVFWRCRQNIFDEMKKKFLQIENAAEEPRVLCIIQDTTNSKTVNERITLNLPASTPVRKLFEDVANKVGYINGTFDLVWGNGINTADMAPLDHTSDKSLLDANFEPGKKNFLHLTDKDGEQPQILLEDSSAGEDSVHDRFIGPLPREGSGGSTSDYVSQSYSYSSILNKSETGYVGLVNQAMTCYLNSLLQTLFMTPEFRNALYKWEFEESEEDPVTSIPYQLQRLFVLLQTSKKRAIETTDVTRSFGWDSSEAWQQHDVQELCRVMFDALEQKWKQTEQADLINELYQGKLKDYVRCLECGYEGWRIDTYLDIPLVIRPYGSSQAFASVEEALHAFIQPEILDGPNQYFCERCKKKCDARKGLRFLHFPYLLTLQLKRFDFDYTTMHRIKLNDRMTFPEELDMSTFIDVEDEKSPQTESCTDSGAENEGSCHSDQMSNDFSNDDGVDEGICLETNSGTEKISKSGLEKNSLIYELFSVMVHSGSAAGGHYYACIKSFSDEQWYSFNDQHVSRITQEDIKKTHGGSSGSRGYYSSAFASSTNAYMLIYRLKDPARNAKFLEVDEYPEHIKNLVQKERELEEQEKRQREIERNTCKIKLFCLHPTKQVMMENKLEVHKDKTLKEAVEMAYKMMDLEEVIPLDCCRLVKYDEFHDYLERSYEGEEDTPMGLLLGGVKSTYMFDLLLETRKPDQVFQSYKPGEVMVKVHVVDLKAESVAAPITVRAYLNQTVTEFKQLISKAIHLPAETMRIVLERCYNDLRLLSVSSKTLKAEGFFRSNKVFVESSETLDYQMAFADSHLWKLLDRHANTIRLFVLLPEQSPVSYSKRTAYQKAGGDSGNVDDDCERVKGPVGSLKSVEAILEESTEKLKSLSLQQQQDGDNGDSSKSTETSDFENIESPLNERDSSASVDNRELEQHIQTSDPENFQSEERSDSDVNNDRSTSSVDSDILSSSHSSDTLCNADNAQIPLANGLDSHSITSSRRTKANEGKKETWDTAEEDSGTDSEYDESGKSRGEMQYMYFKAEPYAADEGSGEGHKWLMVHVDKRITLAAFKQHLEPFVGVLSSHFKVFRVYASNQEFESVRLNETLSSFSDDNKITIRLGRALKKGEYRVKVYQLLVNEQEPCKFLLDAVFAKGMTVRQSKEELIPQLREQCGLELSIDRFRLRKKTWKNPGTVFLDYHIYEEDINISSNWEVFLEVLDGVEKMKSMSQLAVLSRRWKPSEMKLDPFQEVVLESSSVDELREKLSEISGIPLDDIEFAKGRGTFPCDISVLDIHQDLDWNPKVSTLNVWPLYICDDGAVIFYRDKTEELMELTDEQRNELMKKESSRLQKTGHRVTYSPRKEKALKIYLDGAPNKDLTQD
Procedure, shortened: as §1

[4] = biological target: T3, USP48 (UniProt Q86UV5)
T3 sequence (whole entry): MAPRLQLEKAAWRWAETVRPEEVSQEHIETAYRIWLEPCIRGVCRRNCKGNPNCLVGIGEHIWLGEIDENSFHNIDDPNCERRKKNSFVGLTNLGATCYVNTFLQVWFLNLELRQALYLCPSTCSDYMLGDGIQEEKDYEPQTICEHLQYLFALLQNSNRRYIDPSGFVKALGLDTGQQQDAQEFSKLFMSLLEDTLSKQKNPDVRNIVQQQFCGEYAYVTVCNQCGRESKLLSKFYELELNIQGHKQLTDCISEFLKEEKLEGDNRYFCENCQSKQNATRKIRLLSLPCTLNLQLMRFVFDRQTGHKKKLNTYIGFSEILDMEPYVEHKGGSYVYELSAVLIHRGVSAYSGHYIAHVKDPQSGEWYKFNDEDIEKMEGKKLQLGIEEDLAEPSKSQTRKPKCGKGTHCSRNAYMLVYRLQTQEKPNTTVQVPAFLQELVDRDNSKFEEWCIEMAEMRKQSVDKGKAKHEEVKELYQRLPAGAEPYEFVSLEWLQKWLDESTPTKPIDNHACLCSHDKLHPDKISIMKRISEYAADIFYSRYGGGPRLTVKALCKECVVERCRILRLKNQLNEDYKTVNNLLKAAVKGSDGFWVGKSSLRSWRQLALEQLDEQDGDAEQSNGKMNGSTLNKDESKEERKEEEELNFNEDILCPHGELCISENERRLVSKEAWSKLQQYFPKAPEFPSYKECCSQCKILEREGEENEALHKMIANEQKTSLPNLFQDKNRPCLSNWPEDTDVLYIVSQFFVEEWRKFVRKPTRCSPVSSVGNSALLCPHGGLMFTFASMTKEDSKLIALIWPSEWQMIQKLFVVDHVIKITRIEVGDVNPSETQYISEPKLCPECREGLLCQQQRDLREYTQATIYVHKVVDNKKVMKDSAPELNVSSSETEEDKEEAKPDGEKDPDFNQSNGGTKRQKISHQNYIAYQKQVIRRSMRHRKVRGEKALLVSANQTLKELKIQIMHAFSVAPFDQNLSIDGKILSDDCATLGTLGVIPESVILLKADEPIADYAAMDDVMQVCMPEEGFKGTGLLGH
Procedure, shortened: as §1

[5] = biological target: T4, USP5 (UniProt P45974)
T4 sequence (whole entry): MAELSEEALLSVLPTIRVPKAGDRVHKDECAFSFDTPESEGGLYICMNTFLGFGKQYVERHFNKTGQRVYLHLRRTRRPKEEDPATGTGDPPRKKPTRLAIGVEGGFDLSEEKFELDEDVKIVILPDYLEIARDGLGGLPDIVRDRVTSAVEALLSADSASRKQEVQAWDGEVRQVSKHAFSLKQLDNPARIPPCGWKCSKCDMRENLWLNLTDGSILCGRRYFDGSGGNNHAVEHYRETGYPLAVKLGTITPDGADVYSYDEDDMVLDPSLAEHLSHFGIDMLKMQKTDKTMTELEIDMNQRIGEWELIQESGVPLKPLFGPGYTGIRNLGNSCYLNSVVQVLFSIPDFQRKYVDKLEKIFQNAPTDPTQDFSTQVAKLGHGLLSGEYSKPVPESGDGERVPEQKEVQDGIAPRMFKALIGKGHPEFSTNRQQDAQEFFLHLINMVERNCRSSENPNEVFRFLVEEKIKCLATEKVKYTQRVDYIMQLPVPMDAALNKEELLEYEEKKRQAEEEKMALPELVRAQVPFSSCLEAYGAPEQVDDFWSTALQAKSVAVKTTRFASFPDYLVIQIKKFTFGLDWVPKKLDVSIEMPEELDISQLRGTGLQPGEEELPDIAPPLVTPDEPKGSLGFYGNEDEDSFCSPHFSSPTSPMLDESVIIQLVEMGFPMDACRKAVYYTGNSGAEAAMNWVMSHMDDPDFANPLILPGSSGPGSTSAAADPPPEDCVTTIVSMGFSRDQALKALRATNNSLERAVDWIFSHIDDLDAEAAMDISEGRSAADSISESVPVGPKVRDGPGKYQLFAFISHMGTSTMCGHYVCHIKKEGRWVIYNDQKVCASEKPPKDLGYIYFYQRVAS
Procedure, shortened: as §1

[6] = biological target: USP54 (UniProt Q70EL1)
Procedure, shortened: as §1

[7] = biological target: USP7 (UniProt Q93009)
Procedure, shortened: as §1

[8] = biological target: T5, USP8 (UniProt P40818)
T5 sequence (whole entry): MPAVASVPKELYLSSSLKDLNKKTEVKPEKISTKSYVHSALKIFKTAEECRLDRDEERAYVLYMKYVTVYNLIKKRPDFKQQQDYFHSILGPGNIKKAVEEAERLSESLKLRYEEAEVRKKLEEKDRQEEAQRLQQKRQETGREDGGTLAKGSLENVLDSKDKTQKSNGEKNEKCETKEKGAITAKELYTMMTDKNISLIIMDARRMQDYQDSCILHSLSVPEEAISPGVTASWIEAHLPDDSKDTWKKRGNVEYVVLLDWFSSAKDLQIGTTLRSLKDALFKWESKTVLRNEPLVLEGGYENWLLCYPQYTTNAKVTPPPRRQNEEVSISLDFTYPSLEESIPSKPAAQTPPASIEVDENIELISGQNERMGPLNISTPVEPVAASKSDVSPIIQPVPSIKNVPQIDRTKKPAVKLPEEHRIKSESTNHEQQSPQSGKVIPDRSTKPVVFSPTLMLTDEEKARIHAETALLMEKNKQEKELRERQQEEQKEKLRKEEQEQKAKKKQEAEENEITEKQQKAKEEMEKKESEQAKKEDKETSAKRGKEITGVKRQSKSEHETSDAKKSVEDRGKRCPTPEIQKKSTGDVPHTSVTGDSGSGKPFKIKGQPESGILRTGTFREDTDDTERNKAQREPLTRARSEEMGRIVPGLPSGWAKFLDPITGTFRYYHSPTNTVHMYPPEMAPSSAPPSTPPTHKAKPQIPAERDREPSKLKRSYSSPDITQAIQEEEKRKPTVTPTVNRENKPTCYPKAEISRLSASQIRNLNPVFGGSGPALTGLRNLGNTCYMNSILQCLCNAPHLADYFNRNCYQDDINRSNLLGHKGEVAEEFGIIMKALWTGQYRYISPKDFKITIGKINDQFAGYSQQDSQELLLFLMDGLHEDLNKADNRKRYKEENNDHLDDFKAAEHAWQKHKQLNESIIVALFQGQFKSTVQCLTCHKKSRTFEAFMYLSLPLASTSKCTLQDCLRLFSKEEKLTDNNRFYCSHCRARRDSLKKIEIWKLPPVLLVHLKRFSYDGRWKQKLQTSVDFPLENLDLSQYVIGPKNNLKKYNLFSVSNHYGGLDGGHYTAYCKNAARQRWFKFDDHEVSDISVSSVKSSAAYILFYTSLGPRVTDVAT
Procedure, shortened: as §1

Measured: log2 ratio of Biotin-Ahx-Ub-VS probe labelling

Sequence of USP7 (Q93009 whole entry, looked up): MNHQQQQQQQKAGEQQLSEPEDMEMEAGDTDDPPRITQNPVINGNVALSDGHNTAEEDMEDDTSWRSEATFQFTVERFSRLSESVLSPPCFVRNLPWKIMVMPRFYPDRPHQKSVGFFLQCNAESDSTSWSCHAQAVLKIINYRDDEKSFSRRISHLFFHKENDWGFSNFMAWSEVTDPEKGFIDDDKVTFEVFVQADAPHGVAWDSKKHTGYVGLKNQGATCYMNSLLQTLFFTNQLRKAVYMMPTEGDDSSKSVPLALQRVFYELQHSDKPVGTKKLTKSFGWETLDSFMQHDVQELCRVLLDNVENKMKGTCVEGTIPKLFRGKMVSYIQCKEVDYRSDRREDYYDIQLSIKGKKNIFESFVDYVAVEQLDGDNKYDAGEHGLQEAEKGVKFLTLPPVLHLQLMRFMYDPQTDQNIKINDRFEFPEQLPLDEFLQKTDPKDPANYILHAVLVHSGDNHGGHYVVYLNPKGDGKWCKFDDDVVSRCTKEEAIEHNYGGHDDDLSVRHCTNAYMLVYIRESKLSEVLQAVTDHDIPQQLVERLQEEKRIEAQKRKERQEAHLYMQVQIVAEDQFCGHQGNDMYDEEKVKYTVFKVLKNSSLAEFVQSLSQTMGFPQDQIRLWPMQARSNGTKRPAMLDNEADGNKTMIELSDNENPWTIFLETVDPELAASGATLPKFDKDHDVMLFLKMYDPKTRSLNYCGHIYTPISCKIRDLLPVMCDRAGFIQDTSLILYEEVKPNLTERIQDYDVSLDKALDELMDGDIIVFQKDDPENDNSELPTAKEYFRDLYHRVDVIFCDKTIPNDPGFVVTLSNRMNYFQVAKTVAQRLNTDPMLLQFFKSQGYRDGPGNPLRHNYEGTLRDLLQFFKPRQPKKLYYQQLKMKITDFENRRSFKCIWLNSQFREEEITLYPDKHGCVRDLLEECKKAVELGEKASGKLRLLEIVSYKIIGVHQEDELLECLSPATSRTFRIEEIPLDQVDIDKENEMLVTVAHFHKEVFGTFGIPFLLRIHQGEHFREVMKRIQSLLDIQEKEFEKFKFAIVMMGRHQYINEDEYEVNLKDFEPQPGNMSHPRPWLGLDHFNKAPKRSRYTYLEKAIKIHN
Sequence of USP54 (Q70EL1 whole entry): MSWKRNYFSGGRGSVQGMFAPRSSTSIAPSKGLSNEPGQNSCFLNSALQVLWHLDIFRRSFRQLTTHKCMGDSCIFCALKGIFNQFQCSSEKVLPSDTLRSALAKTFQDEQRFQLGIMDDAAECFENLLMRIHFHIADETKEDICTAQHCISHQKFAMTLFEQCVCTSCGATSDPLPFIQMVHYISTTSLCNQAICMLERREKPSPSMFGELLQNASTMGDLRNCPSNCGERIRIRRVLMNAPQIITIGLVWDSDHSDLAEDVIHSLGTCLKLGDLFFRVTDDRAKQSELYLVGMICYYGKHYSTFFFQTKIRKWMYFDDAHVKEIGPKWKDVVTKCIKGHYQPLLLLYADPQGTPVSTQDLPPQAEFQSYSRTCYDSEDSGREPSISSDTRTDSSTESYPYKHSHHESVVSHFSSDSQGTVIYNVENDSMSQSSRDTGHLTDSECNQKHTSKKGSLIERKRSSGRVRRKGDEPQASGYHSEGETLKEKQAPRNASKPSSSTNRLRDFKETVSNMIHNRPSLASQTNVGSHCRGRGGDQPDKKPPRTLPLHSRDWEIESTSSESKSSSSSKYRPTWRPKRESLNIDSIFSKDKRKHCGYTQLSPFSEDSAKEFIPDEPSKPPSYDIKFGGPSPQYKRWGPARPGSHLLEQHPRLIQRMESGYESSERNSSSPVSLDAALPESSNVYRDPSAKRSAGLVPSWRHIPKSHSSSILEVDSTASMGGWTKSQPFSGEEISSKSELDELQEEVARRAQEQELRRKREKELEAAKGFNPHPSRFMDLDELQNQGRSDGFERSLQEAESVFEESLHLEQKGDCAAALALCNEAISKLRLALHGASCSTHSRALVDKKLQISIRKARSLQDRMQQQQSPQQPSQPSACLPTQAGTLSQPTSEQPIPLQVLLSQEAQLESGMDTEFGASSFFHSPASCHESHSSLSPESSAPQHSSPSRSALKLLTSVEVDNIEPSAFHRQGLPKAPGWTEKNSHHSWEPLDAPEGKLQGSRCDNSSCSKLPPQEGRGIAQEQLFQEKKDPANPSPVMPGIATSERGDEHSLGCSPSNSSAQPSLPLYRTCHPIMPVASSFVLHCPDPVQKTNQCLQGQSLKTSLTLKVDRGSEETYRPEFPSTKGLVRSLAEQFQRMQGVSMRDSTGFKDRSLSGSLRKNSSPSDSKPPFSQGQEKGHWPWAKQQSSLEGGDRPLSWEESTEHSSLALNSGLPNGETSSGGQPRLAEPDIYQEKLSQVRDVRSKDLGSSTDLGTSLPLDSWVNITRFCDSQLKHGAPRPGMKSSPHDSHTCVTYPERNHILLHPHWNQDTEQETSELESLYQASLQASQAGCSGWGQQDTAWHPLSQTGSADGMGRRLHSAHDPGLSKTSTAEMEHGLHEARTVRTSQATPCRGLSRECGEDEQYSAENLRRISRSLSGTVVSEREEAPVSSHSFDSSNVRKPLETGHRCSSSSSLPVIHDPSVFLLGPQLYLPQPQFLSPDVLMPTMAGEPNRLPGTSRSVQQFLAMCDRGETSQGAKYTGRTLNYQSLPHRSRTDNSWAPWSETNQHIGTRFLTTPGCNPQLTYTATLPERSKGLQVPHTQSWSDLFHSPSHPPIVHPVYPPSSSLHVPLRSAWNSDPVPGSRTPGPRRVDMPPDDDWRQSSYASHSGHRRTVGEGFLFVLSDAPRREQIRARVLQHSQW
Sequence of USP46 (P62068 whole entry): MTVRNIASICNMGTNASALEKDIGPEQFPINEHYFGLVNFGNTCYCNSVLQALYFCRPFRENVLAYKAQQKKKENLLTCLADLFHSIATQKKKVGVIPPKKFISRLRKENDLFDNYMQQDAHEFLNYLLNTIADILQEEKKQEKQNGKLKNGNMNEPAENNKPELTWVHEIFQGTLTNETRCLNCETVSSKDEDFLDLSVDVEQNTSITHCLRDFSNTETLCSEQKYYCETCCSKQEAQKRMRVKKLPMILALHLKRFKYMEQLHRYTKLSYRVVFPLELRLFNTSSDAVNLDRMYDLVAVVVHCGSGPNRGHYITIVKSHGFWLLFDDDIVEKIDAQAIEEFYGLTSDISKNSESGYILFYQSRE

CN1c2ccccc2C(NC(=O)CCl)CS1(=O)=O (stereo not drawn)
inactive: [1] -0.0975 | [2] 0.0351 | [3] -0.132 | [4] -0.464 | [5] 0.146 | [6] 0.66 | [7] -0.369 | [8] -0.341

From the supplement of paper PMC11732987, “Enantioselective OTUD7B fragment discovery through chemoproteomics screening and high-throughput optimisation” (Communications Chemistry, 2025)
